One experiment has as its target RANGAP1. In words: pooled miR-30 sensor sort-seq; sequence = guide strand. The note with it: shRNA.
As for TCACATCTTTAGCATCTTCTGC, the sensor-assay potency score (higher = more potent) was -0.932.

With TTGGAGTTGAAGGACGAGGAGT, the sensor-assay potency score (higher = more potent) was -0.814.

Consider AATCTCTTTAATCACATCTTTA, for which the sensor-assay potency score (higher = more potent) is -1.26.

TTGAGTTTGAGGCTCTTGCCTT returned a sensor-assay potency score (higher = more potent) of -0.514.

In turn, TAATCACATCTTTAGCATCTTC gave a sensor-assay potency score (higher = more potent) of -0.22.

Turning to TTGACCTTGTCTTCACTCTTGA, the sensor-assay potency score (higher = more potent) came to 0.405.

TTCAACTCCGACTTCTTCTCTA gave a sensor-assay potency score (higher = more potent) of 0.789.

TAGGAAGGCAGAGACCACCTTC gave a sensor-assay potency score (higher = more potent) of 0.359.

The target in a further experiment is RASGEF1A. Described as above. Conditions: shRNA.
Turning to AAACTTGGCTGTCTTGACCTTG, the sensor-assay potency score (higher = more potent) was -0.781.

Regarding AAGGTGAAGATGTACGTCCTAT, the sensor-assay potency score (higher = more potent) was determined as 0.212.

As to TGTTTCTTCTTCACCACCCGGC, the sensor-assay potency score (higher = more potent) is 0.377.

TGAAGAACTCCAACATGCGGGT: the sensor-assay potency score (higher = more potent) was -0.41.

In the case of TTCTTGTCCTTCTCGAAAGGAC, the sensor-assay potency score (higher = more potent) is -0.791.

For TTCAGGAGCTGCACGATCTTGG, the sensor-assay potency score (higher = more potent) is -0.661.

For TTGCAGAAGTTGCTGGACGGGT, the sensor-assay potency score (higher = more potent) is -0.613.

Take TTTTTCCATGTGGTTCTCGGGA: the sensor-assay potency score (higher = more potent) is -0.794.

Turning to ATGAAGAACTCCAACATGCGGG, the sensor-assay potency score (higher = more potent) is -0.48.

Regarding TGAATCTTCTTGTCCTTCTCGA, the sensor-assay potency score (higher = more potent) worked out at 0.828.

Take TAGGTCTTGGTCAGGTCCCCTC: the sensor-assay potency score (higher = more potent) is -1.

As for AATCTTCTTGTCCTTCTCGAAA, the sensor-assay potency score (higher = more potent) was -1.91.

Another experiment deals with RASGEF1C. The experiment is described as above. Conditions: shRNA.
Take TTAGAGCTTTCCATCTTTCTTT: the sensor-assay potency score (higher = more potent) is -0.12.

The sequence TAGCACAGCCTGTTGAACCATT yielded a sensor-assay potency score (higher = more potent) of -1.09.

TTTTCTGTTTGGTTCTCTGGGC displayed a sensor-assay potency score (higher = more potent) of -0.505.

Consider TTCCACGTGGGTCAGCTGCTGG, for which the sensor-assay potency score (higher = more potent) is -1.01.

TTTTTCTGTTTGGTTCTCTGGG: the sensor-assay potency score (higher = more potent) worked out at 0.0788.

Take TGAACCATTTCACATAAGCCTC: the sensor-assay potency score (higher = more potent) is -1.38.

For TTTCACATAAGCCTCCAGGTTG, the sensor-assay potency score (higher = more potent) was -0.649.

Take TTTCTCGGGGTAGTAGTCGGCT: the sensor-assay potency score (higher = more potent) is -0.879.

TGTAGTTGCAGAAATTCCCCGT yielded a sensor-assay potency score (higher = more potent) of 0.202.

As for TCTCACTTTCGTAAGAAGCCAA, the sensor-assay potency score (higher = more potent) is -0.537.

On to ATGACAATCTTCTCTCGGCTGC, for which the sensor-assay potency score (higher = more potent) is -0.296.

Take ATGAAGAACTCAATCACCTGGG: the sensor-assay potency score (higher = more potent) came to 0.211.

The next experiment deals with RASGRP2. Described as above. The note with it: shRNA.
In turn, TTGGTAGATGTGGAGCAGCTTG registered a sensor-assay potency score (higher = more potent) of -1.27.

The sequence TTTGCTGAGGATCATGAGCTGC came in with a sensor-assay potency score (higher = more potent) of -0.888.

As for TTGTTGGTAGATGTGGAGCAGC, the sensor-assay potency score (higher = more potent) is -1.12.

Consider TTCTTGGTCTAGCAGAGCCTTC, for which the sensor-assay potency score (higher = more potent) is -1.75.

On to TCTATGTCGATTAGGCTGCTGT, for which the sensor-assay potency score (higher = more potent) was -0.615.

For the sequence TAGGAAACCATCTCCTCCCTGC, the sensor-assay potency score (higher = more potent) came to 0.463.

TAGTCCTGAAACAGGATCTTGC displayed a sensor-assay potency score (higher = more potent) of -0.808.

Sequence TTAGGCTGCTGTGCCGTCGGTT displayed a sensor-assay potency score (higher = more potent) of -0.65.

The record behind these values is the OligoGym collection.
Also: reference of the scale not given here.
